Results reported in PubChem BioAssay (NCATS).
For some assays here: Results with a measured potency or affinity are listed apart. Activity calls are given as the source filed them.

Tests used:
[1] = Ebola virus entry assay, green fluorescence channel
[2] = Ebola virus entry assay, ratio channel readout
[3] = Ebola virus entry assay, blue channel fluorescence
[4] = Ebola virus entry assay, ratio channel
[5] = Ebola virus entry assay, reporter ratio channel; AC50: Channel type: primary unless noted; outcome: Channel type: primary unless noted
[6] = Ebola virus entry reporter assay, green channel fluorescence
[7] = Ebola virus entry cell assay, ratio channel
[8] = Ebola virus entry assay, blue channel (ratio component)

Measured: AC50

CN(C)CCC[C@@]1(c2ccc(F)cc2)OCc2cc(C#N)ccc21
active: [3] 39.8 µM | [5] 39.8 µM
not listed: [8]
inactive: all other assays above

COc1cc2c(cc1OC)C(=O)C(CC1CCN(Cc3ccccc3)CC1)C2 (stereo not given)
active: [3] 35.5 µM | [4] 22.4 µM | [5] 22.4 µM
not listed: [8]
inactive: all other assays above

C=C1C[C@@H]2[C@H](CC[C@]3(C)C(=O)CC[C@@H]23)[C@@]2(C)C=CC(=O)C=C12
active: [3] 28.2 µM | [4] 25.1 µM | [5] 25.1 µM | [7] 15.8 µM
inactive: [1] | [2]

CN1C[C@H]2c3ccccc3Oc3ccc(Cl)cc3[C@@H]2C1
active: [3] 22.4 µM | [4] 14.1 µM | [5] 14.1 µM | [7] 17.8 µM
inactive: [1] | [2]

COc1cc2c(c(OC)c1OC)-c1ccc(OC)c(=O)cc1[C@@H](NC(C)=O)CC2
inactive: [1] | [5] inactive [Channel type: confirmation] | [8]
active: [2] 0.32 µM | [3] 22.4 µM | [4] 0.316 µM | [7] 0.316 µM

O=C1c2c(O)ccc(O)c2C(=O)c2c(NCCNCCO)ccc(NCCNCCO)c21
inactive: [1] | [2]
active: [3] 12.6 µM | [4] 7.94 µM | [5] 7.94 µM | [7] 5.01 µM

CCN(CC)CCOC(=O)C1(C2CCCCC2)CCCCC1
inactive: [1] | [2] | [6]
active: [3] 12.6 µM | [4] 10 µM | [5] 10 µM | [7] 15.8 µM

CN1CCc2cccc3c2[C@H]1Cc1ccc(O)c(O)c1-3
active: [3] 28.2 µM | [4] 28.2 µM | [5] 28.2 µM
not listed: [8]
inactive: all other assays above

CN1CCC(=C2c3ccccc3C=Cc3ccccc32)CC1
inactive: [1] | [2] | [6]
active: [3] 11.2 µM | [4] 10 µM | [5] 10 µM | [7] 14.1 µM

O=C1c2cccc3c2[C@H](CCC3)CN1[C@@H]1CN2CCC1CC2
active: [3] 20 µM | [4] 28.2 µM | [5] 28.2 µM
not listed: [8]
inactive: all other assays above

Cc1ccsc1C(=CCCN1CCC[C@@H](C(=O)O)C1)c1sccc1C
active: [3] 35.5 µM | [4] 20 µM | [5] 20 µM
not listed: [8]
inactive: all other assays above

CCN(CC)CCCC(C)Nc1ccnc2cc(Cl)ccc12 (stereo not given)
inactive: [1]
active: [2] 2.82 µM | [3] 1.26 µM | [4] 1.12 µM | [5] 1.12 µM | [7] 2.82 µM

Cc1c(O)cccc1C(=O)N[C@@H](CSc1ccccc1)[C@H](O)CN1C[C@H]2CCCC[C@H]2C[C@H]1C(=O)NC(C)(C)C
active: [3] 39.8 µM | [5] 39.8 µM
not listed: [8]
inactive: all other assays above

CN(C)CCCN1c2ccccc2CCc2ccc(Cl)cc21
inactive: [1] | [5] inactive [Channel type: confirmation]
active: [2] 6.31 µM | [3] 3.16 µM | [4] 3.16 µM | [7] 6.31 µM

CN(C)CCC=C1c2ccccc2CCc2ccccc21
active: [3] 8.91 µM | [4] 7.94 µM | [5] 7.94 µM | [7] 11.2 µM
inactive: [1] | [2] | [6]

COc1cc2ncnc(Nc3ccc(F)c(Cl)c3)c2cc1OCCCN1CCOCC1
inactive: [1] | [2] | [6]
active: [3] 2.82 µM | [4] 2.51 µM | [5] 2.51 µM | [7] 15.8 µM

O=c1[nH]c2ccccc2n1C1CCN(CCCC(c2ccc(F)cc2)c2ccc(F)cc2)CC1
active: [2] 7.95 µM | [3] 3.16 µM | [4] 3.98 µM | [5] 3.98 µM | [7] 7.94 µM
inactive: [1]

CN1CCN(CCCN2c3ccccc3Sc3ccc(C(F)(F)F)cc32)CC1
active: [3] 3.55 µM | [4] 2.82 µM | [7] 3.98 µM
inactive: [1] | [2] | [5] inactive [Channel type: confirmation]

Cc1nc(Nc2ncc(C(=O)Nc3c(C)cccc3Cl)s2)cc(N2CCN(CCO)CC2)n1
inactive: [1] | [2] | [6]
active: [3] 8.91 µM | [4] 7.94 µM | [5] 7.94 µM | [7] 28.2 µM

Fc1ccc([C@@H]2CCNC[C@H]2COc2ccc3c(c2)OCO3)cc1
inactive: [1]
active: [2] 5.02 µM | [3] 5.01 µM | [4] 3.98 µM | [5] 3.98 µM | [7] 5.01 µM

O=C1Cc2cc(CCN3CCN(c4nsc5ccccc45)CC3)c(Cl)cc2N1
active: [3] 22.4 µM | [4] 17.8 µM | [5] 17.8 µM | [7] 15.8 µM
inactive: [1] | [2]

COC(=O)[C@H]1[C@H]2C[C@@H]3c4[nH]c5cc(OC)ccc5c4CCN3C[C@H]2C[C@@H](OC(=O)c2cc(OC)c(OC)c(OC)c2)[C@@H]1OC
active: [3] 31.6 µM | [4] 25.1 µM | [5] 25.1 µM
not listed: [8]
inactive: all other assays above

OCCN(CCO)c1nc(N2CCCCC2)c2nc(N(CCO)CCO)nc(N3CCCCC3)c2n1
active: [1] 25.1 µM
not listed: [6] | [8]
inactive: all other assays above

CC[C@]1(O)C[C@H]2CN(CCc3c([nH]c4ccccc34)[C@@](C(=O)OC)(c3cc4c(cc3OC)N(C=O)[C@H]3[C@@](O)(C(=O)OC)[C@H](OC(C)=O)[C@]5(CC)C=CCN6CC[C@]43[C@@H]65)C2)C1
inactive: [1] | [2] | [4] | [5] inactive [Channel type: confirmation] | [8]
active: [3] 0.282 µM | [7] 0.112 µM

CN1CCN(C2=Nc3cc(Cl)ccc3Nc3ccccc32)CC1
active: [3] 15.8 µM | [4] 14.1 µM | [5] 14.1 µM
not listed: [8]
inactive: all other assays above

CC12CC3CC(C)(C1)CC(N)(C3)C2
active: [3] 14.1 µM | [4] 14.1 µM | [5] 14.1 µM
not listed: [8]
inactive: all other assays above

CC[C@@H]([C@H](C)O)n1ncn(-c2ccc(N3CCN(c4ccc(OC[C@@H]5CO[C@@](Cn6cncn6)(c6ccc(F)cc6F)C5)cc4)CC3)cc2)c1=O
inactive: [1] | [2]
active: [3] 4.47 µM | [4] 3.98 µM | [5] 3.98 µM | [7] 8.91 µM

CCN(CC)CCNC(=O)c1c(C)[nH]c(/C=C2\C(=O)Nc3ccc(F)cc32)c1C
inactive: [1] | [5] inactive [Channel type: confirmation]
active: [2] 3.17 µM | [3] 1 µM | [4] 0.708 µM | [7] 3.16 µM

CCCN(CCc1cccs1)[C@H]1CCc2c(O)cccc2C1
inactive: [1] | [2]
active: [3] 25.1 µM | [4] 25.1 µM | [5] 25.1 µM | [7] 15.8 µM

CN1CCN(C(c2ccccc2)c2ccccc2)CC1
active: [3] 28.2 µM | [4] 22.4 µM | [5] 22.4 µM
not listed: [8]
inactive: all other assays above

COC(=O)C1=C(C)NC(C)=C(C(=O)OCCN(C)Cc2ccccc2)C1c1cccc([N+](=O)[O-])c1 (stereo not given)
active: [3] 12.6 µM | [4] 10 µM | [5] 10 µM | [7] 28.2 µM
inactive: [1] | [2] | [6]

CN1CCN(C2=Nc3ccccc3Oc3ccc(Cl)cc32)CC1
active: [3] 39.8 µM | [4] 31.6 µM | [5] 31.6 µM
inactive: [1] | [2] | [7]

CNCCCC1c2ccccc2C=Cc2ccccc21
inactive: [1]
active: [2] 8.92 µM | [3] 10 µM | [4] 8.91 µM | [5] 8.91 µM | [7] 8.91 µM

CCc1nn(CCCN2CCN(c3cccc(Cl)c3)CC2)c(=O)n1CCOc1ccccc1
inactive: [1] | [2]
active: [3] 39.8 µM | [4] 31.6 µM | [5] 31.6 µM | [7] 22.4 µM

CCN(CC)CCN1C(=O)CN=C(c2ccccc2F)c2cc(Cl)ccc21
active: [3] 35.5 µM | [5] 39.8 µM
not listed: [8]
inactive: all other assays above

COc1cc(C(C)=O)ccc1OCCCN1CCC(c2noc3cc(F)ccc23)CC1
active: [3] 31.6 µM | [4] 28.2 µM | [5] 28.2 µM
inactive: [1] | [2] | [7]

CCCNCC(O)COc1ccccc1C(=O)CCc1ccccc1 (stereo not given)
active: [2] 8.92 µM | [3] 8.91 µM | [4] 7.94 µM | [7] 8.91 µM
inactive: [1] | [5] inactive [Channel type: confirmation] | [8]

CN1CCN(CCCN2c3ccccc3Sc3ccc(Cl)cc32)CC1
inactive: [1] | [2]
active: [3] 7.08 µM | [4] 3.98 µM | [5] 3.98 µM | [7] 14.1 µM

COCCCC/C(=N\OCCN)c1ccc(C(F)(F)F)cc1
active: [3] 15.8 µM | [4] 14.1 µM | [5] 14.1 µM
inactive: [1] | [2] | [7]

COc1cc(NCc2ccc3nc(N)nc(N)c3c2C)cc(OC)c1OC
inactive: [1] | [2] | [7]
active: [3] 35.5 µM | [4] 28.2 µM | [5] 28.2 µM

CCC(=O)C(CC(C)N(C)C)(c1ccccc1)c1ccccc1 (stereo not given)
inactive: [1] | [2]
active: [3] 10 µM | [4] 7.94 µM | [5] 7.94 µM | [7] 15.8 µM

COc1cc2nc(N3CCN(C(=O)c4ccco4)CC3)nc(N)c2cc1OC
inactive: [1] | [2]
active: [3] 15.8 µM | [4] 12.6 µM | [5] 12.6 µM | [7] 12.6 µM

CN(C)CCCN1c2ccccc2Sc2ccc(Cl)cc21
inactive: [1] | [2]
active: [3] 14.1 µM | [4] 3.98 µM | [5] 3.98 µM | [7] 10 µM

CNCC[C@@H](Oc1ccccc1C)c1ccccc1
inactive: [1] | [2]
active: [3] 10 µM | [4] 10 µM | [5] 10 µM | [7] 17.8 µM

Clc1ccc2c(c1)C(N1CCNCC1)=Nc1ccccc1O2
active: [2] 12.6 µM | [3] 14.1 µM | [4] 10 µM | [5] 10 µM | [7] 12.6 µM
inactive: [1]
